HCMV inh – inhibitors of human cytomegalovirus; activity change, negative = inhibition, % at 57.5 µM; AID 1259415; HFF cells, HCMV-luciferase reporter, 72 h; stronger effect = lower value; 410,000 tested, 4.5% active; in the data active means activity change below about -60%; inconclusive means no clear call, values can overlap the other calls; inactive means above about -39%
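Screen run at 2 compound doses on HFFs infected with reporter HCMV, MOI 1 PFU/cell. Luciferase activity from cell lysates at 72 h post infection gave inhibition relative to buffer-only and Salinomycin wells.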
Giardia FBPA inh-1 – inhibitors of Giardia lamblia fructose-1,6-bisphosphate aldolase | A8B2U2 | purified Giardia FBPA | Potency, µM (doses to about 59.6 µM), without a hit: at the highest dose activity, negative = inhibition, actives largely listed as inhibitors | 290,000 tested, 0.71% active | AID 2451; further: potency means the concentration at half of the fitted maximal effect; nearly all actives have a fitted effect of over 55% in size
Target sequence (A8B2U2 whole entry, looked up): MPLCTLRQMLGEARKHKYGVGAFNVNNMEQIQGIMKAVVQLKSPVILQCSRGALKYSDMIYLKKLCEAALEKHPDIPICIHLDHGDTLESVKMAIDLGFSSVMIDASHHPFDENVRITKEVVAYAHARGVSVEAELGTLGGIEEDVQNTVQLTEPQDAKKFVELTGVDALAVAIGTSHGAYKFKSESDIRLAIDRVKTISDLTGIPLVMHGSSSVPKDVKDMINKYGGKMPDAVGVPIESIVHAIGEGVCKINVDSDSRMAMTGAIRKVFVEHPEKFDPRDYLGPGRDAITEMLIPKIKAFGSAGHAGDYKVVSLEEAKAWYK
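Giardia FBPA (40 nM reagent) was preincubated 10 min at RT with compound (up to 57.5 uM final), then substrate plus GAPDH/TPI/NAD/arsenate coupling system with diaphorase/resazurin was added; resorufin fluorescence (525/598 nm) was read after 20 min.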
Sm TGR inh – blocks Schistosoma mansoni thioredoxin glutathione reductase; Q962Y6; purified TGR, DTNB reduction, TNB absorbance 405 nm; Potency, µM (series often up to 114 µM), for inactives: at the highest dose activity change, negative = inhibition, actives largely listed as inhibitors; 360,000 tested, 3% active; AID 485364; further: potency means the concentration at half of the fitted maximal effect; nearly all actives have a fitted effect of over 60% in size
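First, TGR (20 nM dispensed) and NADPH were mixed with compound. Second, a 15 min room-temperature incubation followed. Third, further NADPH and then DTNB were added to start the reaction. Finally, TNB absorbance was monitored kinetically.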
RE007 growth inh – less growth of the S. pombe RE007 Vpr strain | AID 651644 | S. pombe RE007 Vpr strain, BacTiter-Glo ATP luminescence, 24 h | 360,000 tested, 0.21% active | Potency, µM (doses to about 92.2 µM), inactives show at the top dose activity change, negative = less growth, hits mostly inhibitors; active means well fitted falling curve with a large enough effect; inconclusive means small, poorly fitted or top-dose-only effect; inactive means no such curve, though single readings can be large or run the other way; further: potency means the concentration at half of the fitted maximal effect; nearly all actives have a fitted effect of over 50% in size
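Fission yeast RE007 carrying one integrated HIV-1 vpr copy, seeded at OD 0.01 in PMG+AL medium with 23 nL pinned compound. Grown 24 h at 30 degrees; viability read by BacTiter-Glo luminescence after 5 min.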
Tb PYK inh – blocks Trypanosoma brucei pyruvate kinase | TbPYK enzyme, Kinase-Glo Plus ATP luminescence, 45 min | Potency, µM (highest dose often 76.8 µM), for inactives: at the highest dose activity, negative = inhibition, actives largely listed as inhibitors | 410,000 tested, 0.12% active; further: potency means the concentration at half of the fitted maximal effect; nearly all actives have a fitted effect of over 50% in size
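Luminescent Kinase-Glo Plus end-point after 45 min room-temperature reaction of T. brucei pyruvate kinase started with 130 uM ADP (final). Buffer TEA 50 mM pH 7.2 with KCl, MgCl2, BSA, Tween-20; titration-based qHTS with fitted concentration-effect curves.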
FMDV antiviral – antivirals against foot and mouth disease virus. FMDV antiviral cell-based qHTS. Potency, µM (highest dose often 57.9 µM), for inactives: top-dose activity change, negative = inhibition, usual class: inhibitors. 410,000 tested, 1.2% active; calls by dose curve; tested in HEK293T cells; further: read-out not given here; potency means the concentration at half of the fitted maximal effect; nearly all actives have a fitted effect of over 45% in size
Giardia growth – blocks growth of Giardia lamblia trophozoites. shares compounds with Giardia FBPA inh-1. Giardia lamblia trophozoite growth inhibition. Potency, µM (doses to about 57.5 µM), inactives show at the highest dose activity change, negative = inhibition, usual class: inhibitors. 1,500 tested, 5% active;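 further: potency means the concentration at half of the fitted maximal effect; trophozoites exposed to compound for 48 h at 37 °C; nearly all actives have a fitted effect of over 70% in size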
Mammalian tox – toxic to mammalian cells in Giardia aldolase counter-screen | shares compounds with Giardia FBPA inh-1 | 1,500 tested, 4% active | Potency, µM (highest dose often 57.5 µM), for inactives: top-dose viability change, negative = toxicity, most hits filed as inhibitors | mammalian cell viability counter-screen, qHTS;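 further: Chinese hamster ovary cells used as mammalian cytotoxicity surrogate; viability measured as cellular ATP by luminescence; potency means the concentration at half of the fitted maximal effect; compound exposure lasted 48 h before reading; nearly all actives have a fitted effect of over 60% in size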
Giardia FBPA inh-2 – confirmation of Giardia fructose-bisphosphate aldolase inhibitors; shares compounds with Giardia FBPA inh-1; AID 2787; 1,500 tested, 5% active; purified Giardia aldolase enzyme activity, qHTS; Potency, µM (series often up to 57.5 µM), without a hit: at the top dose activity change, negative = inhibition, actives largely listed as inhibitors; further: potency means the concentration at half of the fitted maximal effect; nearly all actives have a fitted effect of over 45% in size
Rabbit aldolase – selectivity test for Giardia aldolase inhibitors: rabbit aldolase; shares compounds with Giardia FBPA inh-1; Rabbit muscle FBPA enzyme inhibition, selectivity counter-screen; Potency, µM (series often up to 57.5 µM), inactives show top-dose activity, negative = inhibition, usual class: inhibitors; 1,500 tested, 4% active; AID 2794; further: potency means the concentration at half of the fitted maximal effect; nearly all actives have a fitted effect of over 60% in size
Target sequence (P00883 whole entry, looked up): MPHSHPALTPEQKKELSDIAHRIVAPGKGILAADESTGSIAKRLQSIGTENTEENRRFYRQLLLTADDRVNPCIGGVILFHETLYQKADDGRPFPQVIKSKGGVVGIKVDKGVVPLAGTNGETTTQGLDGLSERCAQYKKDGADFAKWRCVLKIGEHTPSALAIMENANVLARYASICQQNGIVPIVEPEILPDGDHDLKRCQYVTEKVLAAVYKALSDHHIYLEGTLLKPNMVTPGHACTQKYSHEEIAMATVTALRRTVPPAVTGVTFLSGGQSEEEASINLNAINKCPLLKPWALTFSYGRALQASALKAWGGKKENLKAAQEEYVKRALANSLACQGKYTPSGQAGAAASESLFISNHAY
GAPDH counter – counter-screen for Giardia aldolase inhibitors: GAPDH coupling enzyme | shares compounds with Giardia FBPA inh-1 | GAPDH coupling enzyme counterscreen, biochemical, qHTS | Potency, µM (titrated, usually from 57.5 µM), inactives show at the top dose activity change, negative = inhibition, most hits filed as inhibitors | 1,500 tested, 6% active; further: potency means the concentration at half of the fitted maximal effect; nearly all actives have a fitted effect of over 55% in size
An asterisk follows results filed as active; ? = inconclusive; . = no result given; [ ] = dose if it differs, or a comment. Hits are enriched below; roughly 7.7% of the tested compounds scored in any of these assays. Unless noted, the call rests on the fitted dose curve; in most records, active means well fitted curve in the direction sought with a large enough effect; inconclusive means small, poorly fitted or top-dose-only effect, or another doubt; inactive means no such curve, though single readings can be large; an effect the other way counts as inactive or inconclusive. On the % scale 0 is the no-effect control and ±100 the full control effect.

SMILES	HCMV inh	Giardia FBPA inh-1	Sm TGR inh	RE007 growth inh	Tb PYK inh	FMDV antiviral	Giardia growth	Mammalian tox	Giardia FBPA inh-2	Rabbit aldolase	GAPDH counter
CN1CCN(C(=O)c2cc3nc(-c4ccco4)cc(C(F)(F)F)n3n2)CC1	-5	2%	-2%	11%	-7%	-28%	.	.	.	.	.
O=C(O)c1cc2nccc(-c3ccc(F)cc3)n2n1	?	18µM*	-15%	-19%	-3%	7%	23%	-2%	13%	11%	6%
CC(C)OC(=O)CC1C(=O)NCCN1C(=S)NC(=O)c1cccs1 (stereo not given)	-30	5.6µM*	-30%	-9%	?	-10%	4%[38.3 µM]	-2%	-2%	4%	-2%
Cc1cc(C)c(S(=O)(=O)/N=C2/C=C(Sc3ncn[nH]3)C(=O)c3ccccc32)cc1C	-100*	0.79µM*	0.32µM*	?	5.6µM*	?	14µM*	20µM*	6.3µM*	7.1µM*	5µM*
COC(=O)c1ccc(C(=O)O)nc1	13	20µM*	-7%	2%	1%	-5%	61%	11%	3%	12%	-3%
CCOC(=O)c1c(NC(=O)CN2CCCCC2)sc(CN(C)C)c1-c1ccccc1	-26	1%	7%	2%	0%	-19%	.	.	.	.	.
Cc1cc2c(cc1Cl)C(c1ccccc1C)CC(=O)O2 (stereo not given)	.	-2%[89.2 µM]	.	.	.	.	.	.	.	.	.
COc1ccc(CCn2c(NN=C3CCCCC3)nc3c2c(=O)[nH]c(=O)n3C)cc1	.	4.5µM*	?	10%	-3%	-16%	-5%[10.4 µM]	-1%	5.6µM*	?	7.9µM*
CCOc1ccc(C(=S)N2CCN(C)CC2)cc1	12	18µM*	3%	1%	?	8%	-24%	-8%	-5%	1%	1%
Cc1ccc(C=C2C(Cl)=C(Cl)C(Cl)=C2Cl)cc1	.	16µM*	0.63µM*	-21%	-15%	18µM*	-10%[10.4 µM]	9%	2%	9%	15%
Cc1ccc(NC(=O)c2sc(=S)n(-c3cc(C)ccc3F)c2N)cc1	-63*	18µM*	-4%	-15%	-26%	10%	14%	-8%	-25%	?	-21%
CN1CCO/C1=C(\C(Cl)=C(Cl)Cl)[N+](=O)[O-]	16	18µM*	32µM*	-20%	6%	8%	-29%	-9%	-3%	5%	4%
Cc1ccc(N2CCN(C(=O)C3CCN(S(=O)(=O)c4ccc5c(c4)oc(=O)n5C)CC3)CC2C)cc1 (stereo not given)	-11	.	-15%	.	3%	?	.	.	.	.	.
CN1CCc2c(sc(/N=C/c3c[nH]c4ccccc34)c2C#N)C1	208	18µM*	0%	-5%	-12%	61%	14%[10.4 µM]	-16%	-25%	-19%	?
N#C/C(=N\Nc1ccccc1)C(N)=S	-19	20µM*	-3%	27%	-7%	-4%	?	7%	12%	24%	13%
O=C(Nc1ccc(Cl)cc1)c1csc(C(O)c2cccc(OC(F)(F)F)c2)n1 (stereo not given)	-36	.	.	.	.	.	.	.	.	.	.
CCc1nnc(N/N=C/c2ccccc2F)n1N	-80*	20µM*	1%	-11%	3%	18%	71%	-2%	?	-17%	-2%
O=Cc1ccc(OC2C=CC(c3ccccc3)OC2CO)cc1 (stereo not given)	.	0%[12.9 µM]	.	.	.	.	.	.	.	.	.
CC(/C=N/n1c(-c2ccccc2)n[nH]c1=S)=C\c1ccco1	9	3%	?	-8%	?	.	.	.	.	.	.
C(=C\CSc1ncn[nH]1)/CSc1ncn[nH]1	-15	?	0%	39%	0%	-20%	0%[38.3 µM]	4%	-2%	1%	2%
COc1cccc(-c2nc3c(c(SCC(=O)Nc4cccc(C)c4C)n2)Cc2c(CO)cnc(C)c2O3)c1	-35	.	-2%	.	3%	1%	.	.	.	.	.
Cc1ccc(CCNc2ncnc3onc(C)c23)cc1	?	.	1%	.	0%	?	.	.	.	.	.
Cc1ccccc1CNC(=O)COc1ccccc1	18	-10%	-3%	-13%	-2%	43%	.	.	.	.	.
COc1ccc(-c2cc(=O)c3cc(OC)ccc3[nH]2)cc1	.	0%	-1%	6%	-25%	-2%	.	.	.	.	.
